Several values for one entry are separate records, joined by “and”; a condition that tells them apart may be missing. Equal values may be shown once. Records with an inconclusive call do not appear. For part of these data: Measured potencies and affinities stand elsewhere. Activity calls are given as the source filed them. Cut-off read from the data, not from the text of the source, unless noted: active = inhibition above about 80%; inactive = the rest.
Tests used:
[1] = target: ATP-dependent translocase ABCB1 (Homo sapiens) (UniProt P08183); test: MDR1 (ABCB1) efflux transporter inhibition, cell-based (AID 377; in the data active = fluorescence slope change above about 50%); settings: MDR1-expressing cells, fluorescent substrate accumulation slope; stronger effect = higher value; concentration not given here
Chain of ATP-dependent translocase ABCB1 (Homo sapiens) (P08183 whole entry, looked up): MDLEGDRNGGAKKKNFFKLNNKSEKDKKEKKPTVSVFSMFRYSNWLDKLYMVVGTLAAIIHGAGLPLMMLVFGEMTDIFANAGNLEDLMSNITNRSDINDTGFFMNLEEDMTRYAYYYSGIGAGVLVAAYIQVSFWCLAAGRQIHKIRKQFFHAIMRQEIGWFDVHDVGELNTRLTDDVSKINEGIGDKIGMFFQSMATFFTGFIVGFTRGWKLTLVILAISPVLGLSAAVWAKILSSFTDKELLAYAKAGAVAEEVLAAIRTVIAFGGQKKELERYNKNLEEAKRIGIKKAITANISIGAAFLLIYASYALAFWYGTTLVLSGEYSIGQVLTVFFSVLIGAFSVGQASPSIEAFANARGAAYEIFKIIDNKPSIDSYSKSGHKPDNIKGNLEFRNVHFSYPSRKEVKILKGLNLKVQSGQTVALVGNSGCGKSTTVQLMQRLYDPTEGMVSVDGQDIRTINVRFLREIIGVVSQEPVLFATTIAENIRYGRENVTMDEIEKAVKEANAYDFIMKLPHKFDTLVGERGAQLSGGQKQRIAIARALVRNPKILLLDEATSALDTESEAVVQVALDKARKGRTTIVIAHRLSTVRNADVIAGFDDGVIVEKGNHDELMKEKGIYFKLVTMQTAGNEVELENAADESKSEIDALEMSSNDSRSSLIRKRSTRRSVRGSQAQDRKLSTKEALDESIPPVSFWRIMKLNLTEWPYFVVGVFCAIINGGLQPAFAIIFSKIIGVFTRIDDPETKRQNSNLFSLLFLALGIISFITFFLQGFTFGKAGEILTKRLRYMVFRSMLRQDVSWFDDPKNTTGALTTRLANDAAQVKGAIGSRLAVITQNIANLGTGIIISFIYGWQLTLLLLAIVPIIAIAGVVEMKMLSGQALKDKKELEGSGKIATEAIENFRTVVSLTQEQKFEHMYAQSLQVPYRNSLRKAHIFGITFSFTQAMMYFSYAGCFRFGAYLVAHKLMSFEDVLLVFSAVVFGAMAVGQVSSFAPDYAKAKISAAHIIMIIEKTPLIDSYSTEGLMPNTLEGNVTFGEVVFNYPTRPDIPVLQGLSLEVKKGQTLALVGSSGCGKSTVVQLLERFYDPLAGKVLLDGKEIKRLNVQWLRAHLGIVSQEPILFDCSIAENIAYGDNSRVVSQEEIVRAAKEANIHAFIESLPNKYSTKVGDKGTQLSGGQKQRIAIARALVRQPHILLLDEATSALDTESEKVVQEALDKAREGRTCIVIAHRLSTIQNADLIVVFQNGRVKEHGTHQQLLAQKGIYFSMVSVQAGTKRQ

[2] = antimalarial activity against Dd2 strain (AID 2302;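 active = growth inhibition above 50% at the single 2 µM test dose, taken to imply half-maximal potency below 2 µM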;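 note: 0% = DMSO untreated growth and 100% = chloroquine plus artemisinin killed control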); settings: P. falciparum Dd2 in RBCs, LDH growth readout, 72 h; at 2 µM; stronger effect = higher value
[3] = HepG2 cytotoxicity, primary screen, cytotoxicity control for P. falciparum antimalarial project, cell-based, ATP luminescence (AID 2303;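 active = inhibition above 50%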;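 note: 0% = DMSO wells and 100% = digitonin-killed cells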); settings: HepG2 viability, 24-48 h, at 10 µM, stronger effect = higher value
[4] = target: L-lactate dehydrogenase (Plasmodium falciparum (isolate CDC / Honduras)) (UniProt Q27743); test: PfLDH activity inhibition – cell lysate, 3D7 strain, counter-screen for P. falciparum growth inhibition project (AID 2304; call rule not given here;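 note: 0% = vehicle and 100% = reference inhibitor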); settings: P. falciparum 3D7 crude extract, LDH APAD/NBT absorbance; at 2 µM; stronger effect = higher value
Chain of L-lactate dehydrogenase (Plasmodium falciparum (isolate CDC / Honduras)) (Q27743 whole entry, looked up): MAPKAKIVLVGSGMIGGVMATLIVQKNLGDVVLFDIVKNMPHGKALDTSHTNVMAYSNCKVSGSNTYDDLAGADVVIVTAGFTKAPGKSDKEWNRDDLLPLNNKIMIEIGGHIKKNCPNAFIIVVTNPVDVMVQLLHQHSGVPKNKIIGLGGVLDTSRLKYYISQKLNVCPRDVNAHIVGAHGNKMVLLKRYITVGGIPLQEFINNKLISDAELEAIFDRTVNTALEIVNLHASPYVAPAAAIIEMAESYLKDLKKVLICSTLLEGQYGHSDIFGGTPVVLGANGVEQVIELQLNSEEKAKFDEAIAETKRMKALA

[5] = inhibition of 3D7 malaria parasite growth – strain 3D7 (AID 2306; call rule not given here;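 note: 0% = DMSO wells and 100% = chloroquine plus artemisinin control wells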); settings: P. falciparum 3D7 erythrocytic growth, LDH absorbance, 72 h; at 2 µM; stronger effect = higher value
[6] = circadian clock period modulators, cell-based, LOPAC library, luminescence reporter (AID 2774; call rule not given here;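 note: values are relative to mean of DMSO wells on each plate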); settings: circadian reporter cells, at 7 µM, actives lie on both sides
[7] = hESC survival regulators, cell-based (AID 493140; call rule not given here;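 note: cells exposed to compounds for four days before counting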); settings: human embryonic stem cell survival screen; stronger effect = higher value
[8] = liver-stage malaria parasite growth inhibition, primary screen, cell-based, HepG2, luciferase luminescence, HepG2 viability (AID 624349; in the data active = parasite load remaining mostly below about 12%, no sharp cut-off; inactive = mostly above about 10%;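 note: 100% = mean of DMSO negative control wells on the same plate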); settings: P. berghei liver stage in HepG2, luciferase luminescence, concentration not given here; parasite load remaining: stronger effect = lower value; viability: measured here: HepG2 viability without parasites
[9] = system: Hepatitis C virus NS3 helicase; test: HCV NS3 helicase inhibitors, primary screen, biochemical, fluorescence polarization, LOPAC1280 library (AID 687035; in the data active = inhibition above about 37%); settings: Purified HCV NS3 helicase, Cy5-dT15 ssDNA binding fluorescence polarization; stronger effect = higher value; concentration not given here
[10] = Cy5 fluorescence quenching or enhancement artefacts, artefact control for HCV NS3 helicase inhibitor project, biochemical, LOPAC1280 (AID 687037; call rule not given here); settings: Cy5-DNA-NS3h complex fluorescence interference counterscreen
[11] = target: Calcium-dependent protein kinase 1 (Plasmodium falciparum (isolate 3D7)) (UniProt P62344); test: PfCDPK1 kinase inhibitors, biochemical, TCAMS library (AID 1159585; cut-off not given, nearly all actives have IC50 up to about 0.98 µM;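 note: inhibitors leave more ATP so luminescence rises with inhibition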); settings: recombinant PfCDPK1, Kinase-Glo ATP depletion luminescence
Chain of Calcium-dependent protein kinase 1 (Plasmodium falciparum (isolate 3D7)) (P62344 whole entry, looked up): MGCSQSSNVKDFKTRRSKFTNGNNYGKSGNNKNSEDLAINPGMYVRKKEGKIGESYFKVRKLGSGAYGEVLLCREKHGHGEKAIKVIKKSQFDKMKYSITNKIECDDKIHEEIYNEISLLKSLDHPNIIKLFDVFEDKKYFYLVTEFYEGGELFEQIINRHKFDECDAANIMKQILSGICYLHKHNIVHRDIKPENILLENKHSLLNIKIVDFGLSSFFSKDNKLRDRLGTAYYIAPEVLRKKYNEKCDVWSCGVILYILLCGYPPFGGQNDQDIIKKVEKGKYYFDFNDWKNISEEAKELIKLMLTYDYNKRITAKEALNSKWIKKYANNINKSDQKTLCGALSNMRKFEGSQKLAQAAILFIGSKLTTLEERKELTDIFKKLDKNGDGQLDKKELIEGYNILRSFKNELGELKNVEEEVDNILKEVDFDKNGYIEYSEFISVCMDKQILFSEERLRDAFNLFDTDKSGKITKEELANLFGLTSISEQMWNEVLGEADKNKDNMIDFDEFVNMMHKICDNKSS

[12] = target: Plasmodium falciparum protein kinase 6 (PK6, PF3D7_1337100) (UniProt Q8IDW1); test: PfPK6 kinase inhibitors, biochemical, TCAMS library (AID 1159586; call rule not given here); settings: recombinant PfPK6, Kinase-Glo ATP depletion luminescence
Chain of Plasmodium falciparum protein kinase 6 (PK6, PF3D7_1337100) (Q8IDW1 1-305): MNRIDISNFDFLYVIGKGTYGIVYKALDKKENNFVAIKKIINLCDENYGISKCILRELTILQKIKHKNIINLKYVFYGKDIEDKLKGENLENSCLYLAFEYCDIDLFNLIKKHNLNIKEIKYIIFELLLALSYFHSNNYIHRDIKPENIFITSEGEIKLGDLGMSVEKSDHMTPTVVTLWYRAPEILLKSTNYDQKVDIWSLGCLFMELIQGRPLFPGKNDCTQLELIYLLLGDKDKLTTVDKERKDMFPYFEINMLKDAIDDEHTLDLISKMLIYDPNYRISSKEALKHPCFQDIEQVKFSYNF

[13] = target: Protein kinase 7 (PK7), Plasmodium falciparum 3D7 (PF3D7_0213400) (UniProt Q7YTF7); test: inhibition of Plasmodium PK7 catalytic activity – biochemical, TCAMS antimalarial set, Kinase-Glo luminescence (AID 1159587; call rule not given here); settings: recombinant PfPK7, Kinase-Glo ATP depletion luminescence
Chain of Protein kinase 7 (PK7), Plasmodium falciparum 3D7 (PF3D7_0213400) (Q7YTF7 1-343): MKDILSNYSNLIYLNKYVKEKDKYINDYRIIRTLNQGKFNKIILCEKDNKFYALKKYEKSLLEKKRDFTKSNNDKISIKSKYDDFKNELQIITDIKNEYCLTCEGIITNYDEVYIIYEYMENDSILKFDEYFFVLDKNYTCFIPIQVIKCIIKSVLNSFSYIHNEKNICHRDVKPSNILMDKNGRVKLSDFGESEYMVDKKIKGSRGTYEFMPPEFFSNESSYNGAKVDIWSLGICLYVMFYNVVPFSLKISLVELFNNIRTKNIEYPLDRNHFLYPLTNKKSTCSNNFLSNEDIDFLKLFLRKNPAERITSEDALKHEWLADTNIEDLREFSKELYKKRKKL

[14] = target: Calcium-dependent protein kinase 4 (Plasmodium falciparum (isolate 3D7)) (UniProt Q8IBS5); test: PfCDPK4 kinase inhibitors, biochemical, TCAMS library (AID 1159588; cut-off not given, nearly all actives have IC50 up to about 0.91 µM); settings: recombinant PfCDPK4, Kinase-Glo ATP depletion luminescence
Chain of Calcium-dependent protein kinase 4 (Plasmodium falciparum (isolate 3D7)) (Q8IBS5 whole entry, looked up): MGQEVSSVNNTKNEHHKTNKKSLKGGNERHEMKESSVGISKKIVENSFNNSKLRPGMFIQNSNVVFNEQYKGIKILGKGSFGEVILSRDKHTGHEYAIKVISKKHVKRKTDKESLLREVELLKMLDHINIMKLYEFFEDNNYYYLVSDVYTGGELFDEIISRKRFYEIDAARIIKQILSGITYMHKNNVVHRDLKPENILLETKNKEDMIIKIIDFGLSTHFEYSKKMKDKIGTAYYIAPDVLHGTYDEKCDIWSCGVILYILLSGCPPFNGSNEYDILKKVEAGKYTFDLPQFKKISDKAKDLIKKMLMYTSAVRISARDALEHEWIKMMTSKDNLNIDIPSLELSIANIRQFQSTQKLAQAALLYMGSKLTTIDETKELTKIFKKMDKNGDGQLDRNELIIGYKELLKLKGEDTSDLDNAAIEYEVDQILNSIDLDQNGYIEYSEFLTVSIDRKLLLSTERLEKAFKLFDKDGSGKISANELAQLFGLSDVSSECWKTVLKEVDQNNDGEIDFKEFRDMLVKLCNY

[15] = system: Aerobactin synthetase IucA (Klebsiella pneumoniae, hypervirulent); test: IucA enzyme inhibition, biochemical, LOPAC library, absorbance readout (AID 1346212; call rule not given here;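 note: 100% = no compound wells and 0% = no enzyme wells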); settings: IucA enzyme assay, absorbance (OD) readout; stronger effect = lower value;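 tested at 8 µM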
[16] = sensitizers of A549 cells to miR-34 induction, primary screen, imaging, A549 dox-inducible miR-34, nuclei and caspase counts (AID 1347080;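 active = compounds whose cell count with miR-34 switched on is under 0.7 times the count with it off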); settings: A549 miR-34 inducible, Hoechst nuclei count, 48 h
[17] = phospholipid biosynthesis inhibitors in animal cells, primary screen, cell-based, LOPAC library, screen 4 (AID 1347384; call rule not given here); settings: phospholipid biosynthesis inhibition screen, at 10 µM
[18] = viability rescue of complex I mutant cybrids, primary screen, cell-based, galactose medium, ATP luminescence (AID 1645843;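 active = z-score of at least 1.8 in each of two replicates, scored against plate mean and spread of sample wells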;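 note: positive z means more ATP and so rescue of galactose-driven cybrid death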); settings: complex I mutant cybrid cells, 72 h, stronger effect = higher value
[19] = LFS_MB_P medulloblastoma growth inhibition, cell-based, chromothripsis tumors, cisplatin or BGB combos (AID 1671449); settings: LFS_MB_P medulloblastoma cells;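 note: cells exposed for 96 hours; 0% = vehicle DMSO and 100% = killing by high DMSO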
[20] = HDN33 neuroblastoma growth inhibition, cell-based, chromothripsis tumors, cisplatin or BGB combos (AID 1671450); settings: HDN33 neuroblastoma cells, stronger effect = higher value;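 note: cells exposed to compound for four days; 0% = vehicle DMSO and 100% = cell killing by high DMSO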
[21] = ICB984 medulloblastoma cell growth inhibition, synergistic combos for chromothripsis tumors, cisplatin or BGB combos (AID 1671451; call rule not given here;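 note: cells exposed for 96 hours before readout; 0% = vehicle DMSO and 100% = killing by high DMSO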); settings: ICB984 medulloblastoma cells, drug combinations, stronger effect = higher value
[22] = LFS_MB_1R medulloblastoma cell growth inhibition, synergistic combos for chromothripsis tumors, cisplatin or BGB combos (AID 1671452); settings: LFS_MB_1R medulloblastoma cells, stronger effect = higher value;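 note: cells exposed for 96 hours before readout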
[23] = HTB85 osteosarcoma cell growth inhibition, synergistic combos for chromothripsis tumors, BGB or cisplatin IC20 combos (AID 1671453); settings: HTB85 osteosarcoma cells, drug combinations, stronger effect = higher value;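 note: cells exposed for 96 hours before readout; 0% = vehicle DMSO and 100% = high DMSO killing control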
[24] = CRL2098 osteosarcoma cell growth inhibition, synergistic combos for chromothripsis tumors, BGB or cisplatin IC20 combos (AID 1671454); settings: CRL2098 osteosarcoma cells, drug combinations, stronger effect = higher value;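 note: cells exposed for 96 h before readout; 0% = vehicle DMSO and 100% = killing by high DMSO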
[25] = HD-MB03 medulloblastoma cell growth inhibition, synergistic combos for chromothripsis tumors, BGB or cisplatin IC20 combos (AID 1671455; in the data active = inhibition above about 83%;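 note: 0% = vehicle DMSO and 100% = high DMSO as cytotoxic control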); settings: HD-MB03 medulloblastoma cells, stronger effect = higher value
[26] = UWB1.289 ovarian carcinoma cell growth inhibition, synergistic combos for chromothripsis tumors, BGB or cisplatin combos (AID 1671456); settings: UWB1.289 ovarian carcinoma cells, stronger effect = higher value;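 note: cells exposed to compound for four days; 0% = vehicle DMSO and 100% = killing by high DMSO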
[27] = LFS_MB_2R medulloblastoma cell growth inhibition, synergistic combos for chromothripsis tumors, cisplatin combos (AID 1671457); settings: LFS_MB_2R medulloblastoma cells, stronger effect = higher value;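 note: cells exposed to compound for four days before readout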
[28] = MDA-MB-436 breast carcinoma cell growth inhibition, synergistic combos for chromothripsis tumors, BGB or cisplatin combos (AID 1671458; call rule not given here;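 note: cells exposed for 96 hours; 0% = vehicle DMSO and 100% = killing by high DMSO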); settings: MDA-MB-436 breast carcinoma growth inhibition, drug combinations, stronger effect = higher value
[29] = UWB1.289_BRCA1 ovarian cancer growth, cell-based, BGB or cisplatin combinations (AID 1671459); settings: UWB1.289 BRCA1 ovarian carcinoma, drug combinations, stronger effect = higher value
[30] = human astrocyte viability loss, single and combined drugs, cytotoxicity control for chromothriptic childhood tumor combination screen, cell-based, BGB or cisplatin IC20 combos (AID 1671460); settings: Human astrocytes, drug combinations, stronger effect = higher value;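 note: cells exposed to compounds for 96 hours before viability readout; 0% = vehicle and 100% = killing control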
[31] = growth inhibition of BT084 medulloblastoma cells, cell-based, ICGC_MB145, cisplatin and BGB IC40 combos (AID 1671461); settings: drug combinations, stronger effect = higher value;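 note: cells exposed to drugs for 96 hours; 0% = vehicle DMSO and 100% = high DMSO full killing control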
[32] = growth inhibition of RCMB18 medulloblastoma cells, cell-based, cisplatin and BGB IC40 combos (AID 1671462); settings: stronger effect = higher value;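 note: cells exposed to compound for four days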
[33] = growth inhibition of CRL1545 osteosarcoma cells, cell-based, cisplatin and BGB IC20 combos (AID 1671464); settings: stronger effect = higher value;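 note: cells exposed to compound for 96 hours before readout; 0% = vehicle DMSO and 100% = high DMSO killing control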
[34] = measured here: combination with BGB IC40, at 0.05 µM
[35] = measured here: with BGB IC20 combination, at 0.5 µM
[36] = measured here: with cisplatin IC20 combination, at 0.5 µM
[37] = measured here: combination with cisplatin, at 0.5 µM
[38] = measured here: combination with cisplatin, at 5 µM

## Cc1c2ccncc2c(C)c2c1[nH]c1ccccc12
[1]
  fluorescence slope change: 77.1% (active)
[2]
  growth inhibition: 97% (active)
[3]
  inhibition: 38% (inactive)
[4]
  inhibition: 2% (inactive)
[5]
  growth inhibition: 95% (active)
[6]
  period change: 0.09 h (inactive)
[7]
  survival: 10.4 (inactive)
[8]
  parasite load remaining: 62% (inactive) and 52.8% (inactive)
  viability: 85.3% and 75.8%
[9]
  inhibition: -3% (inactive)
[10]
  fluorescence ratio (interference): 1 (inactive)
[11]
  outcome: inactive
[12]
  outcome: inactive
[13]
  outcome: inactive
[14]
  outcome: inactive
[15]
  remaining activity: 81.7% (inactive)
[16]; stronger effect = lower value
  fold change: 1.32 (inactive) and 0.785 (inactive)
[16]; measured here: relative caspase fold change +Dox/-Dox
  fold change: 1.54 and 1.45
[16]; measured here: total cells with miR-34 induction, stronger effect = lower value
  cell count: 324 and 1410
[16]; measured here: total cells without miR-34 induction
  cell count: 246 and 1800
[17]
  outcome: inactive
[18]
  z-score: -0.975 (inactive)
[19]; at 0.5 µM, stronger effect = higher value
  inhibition: -2.79% (inactive)
[19]; measured here: combination with BGB IC20, at 0.005 µM
  inhibition: -42.2%
[19]; measured here: combination with BGB IC40, at 0.005 µM
  inhibition: 16.3%
[19]; [34]
  inhibition: -3.69%
[19]; measured here: combination with cisplatin, at 0.5 µM, stronger effect = higher value
  inhibition: -10.1%
[19]; measured here: combination with cisplatin, at 5 µM, stronger effect = higher value
  inhibition: 97%
[20]; BGB combo, at 5 µM
  inhibition: 71.9%
[20]; at 0.5 µM
  inhibition: 19.9% (inactive)
[20]; cisplatin combo, at 5 µM
  inhibition: 81.9%
[20]; [35]
  inhibition: 6.43%
[20]; [36]
  inhibition: 19.1%
[20]; single agent, at 5 µM
  inhibition: 86.5%
[21]; BGB IC20 combo, at 0.005 µM
  inhibition: 64.1%
[21]; BGB IC40 combo, at 0.005 µM
  inhibition: 71.1%
[21]; BGB IC40 combo, at 0.05 µM
  inhibition: 99.2%
[21]; at 0.5 µM
  inhibition: -7.09% (inactive)
[21]; cisplatin combo, at 0.05 µM
  inhibition: 99.7%
[21]; cisplatin combo, at 0.5 µM
  inhibition: -15.1%
[21]; cisplatin combo, at 5 µM
  inhibition: 2.54%
[21]; measured here: 5 uM single agent, at 5 µM
  inhibition: -6.79%
[22]; at 0.5 µM
  inhibition: 52.5% (inactive)
[22]; [34]
  inhibition: -15.3%
[22]; [37]
  inhibition: 90.8%
[22]; [38]
  inhibition: 99.2%
[23]; at 0.5 µM
  inhibition: -6.03% (inactive)
[23]; measured here: with BGB IC20, at 0.5 µM
  inhibition: -6.83%
[23]; measured here: with BGB IC20, at 5 µM
  inhibition: 36.4%
[23]; measured here: with cisplatin IC20, at 0.5 µM
  inhibition: -14.1%
[23]; measured here: with cisplatin IC20, at 5 µM
  inhibition: 40.2%
[23]; single agent, at 5 µM
  inhibition: 51.7%
[24]; at 0.5 µM
  inhibition: -3.13% (inactive)
[24]; measured here: combination with BGB at IC20, at 0.5 µM
  inhibition: -26.6%
[24]; measured here: combination with cisplatin at IC20, at 0.5 µM
  inhibition: 16.5%
[25]; at 0.5 µM
  inhibition: 21.3% (inactive)
[25]; measured here: combo with BGB at IC20, at 0.5 µM
  inhibition: 32.4%
[25]; measured here: combo with cisplatin at IC20, at 0.5 µM
  inhibition: 9.33%
[26]; at 0.5 µM
  inhibition: 18% (inactive)
[26]; measured here: inhibition with BGB combination, at 0.05 µM
  inhibition: -8.89%
[26]; measured here: inhibition with cisplatin combination, at 0.05 µM
  inhibition: -1.5%
[27]; at 0.5 µM
  inhibition: -5.42% (inactive)
[27]; [37]
  inhibition: 15.1%
[27]; [38]
  inhibition: 95.3%
[28]; at 0.5 µM
  inhibition: -9.97% (inactive)
[28]; measured here: BGB combination, at 0.5 µM
  inhibition: -20.5%
[28]; measured here: BGB combination, at 5 µM
  inhibition: 24.1%
[28]; measured here: cisplatin combination, at 0.5 µM
  inhibition: -26.7%
[28]; measured here: cisplatin combination, at 5 µM
  inhibition: 24.1%
[29]; BGB combination, concentration series, at 5 µM
  inhibition: 104%
[29]; at 0.5 µM
  inhibition: 21.4% (inactive)
[29]; cisplatin combination, concentration series, at 5 µM
  inhibition: 113%
[30]; at 0.5 µM
  inhibition: 13.8% (inactive)
[30]; measured here: combo with BGB IC20, at 0.5 µM
  inhibition: 4.66%
[30]; measured here: combo with cisplatin IC20, at 0.5 µM
  inhibition: -5.08%
[31]; at 0.5 µM
  inhibition: 48.9% (inactive)
[31]; cisplatin combination, at 0.5 µM
  inhibition: 60.2%
[31]; cisplatin combination, at 5 µM
  inhibition: 49.9%
[31]; measured here: BGB IC40 combination 0.05 uM, at 0.05 µM
  inhibition: 16.8%
[31]; single agent, at 5 µM
  inhibition: 44.6%
[32]; at 0.5 µM
  inhibition: 14.6% (inactive)
[32]; cisplatin combo, at 5 µM
  inhibition: 91.5%
[32]; measured here: BGB IC40 combination, at 0.05 µM
  inhibition: 1.25%
[32]; [37]
  inhibition: -51.3%
[32]; single agent, at 5 µM
  inhibition: 70.8%
[33]; at 0.5 µM
  inhibition: -40.6% (inactive)
[33]; [35]
  inhibition: -33.3%
[33]; [36]
  inhibition: -46.6%
[33]; single agent, at 0.05 µM
  inhibition: -12.4%
[33]; single agent, at 5 µM
  inhibition: 68.6%

Source: PubChem BioAssay
